About 8,600 (12%) of roughly 69,000 compounds showed an effect of 50% or more. This excerpt belongs to a sample that is enriched for strong results.

The subject of this experiment is Plasmodium berghei. As to the kind of experiment: Screen against P. berghei liver stage (PbLuc), transformed with Luciferase, at 10uM. It is filed as functional, HepG2. The note with it: tested at 10 uM.
Consider `COCCN1C(=O)CCC12CCN(C(=O)CC1CC1)CC2`, for which the INHIBITION worked out at 21.6%. With `c1ccc(COC[C@H]2CC[C@H]3[C@H](CCN3Cc3ccccn3)O2)nc1` the figure was 50.9%; with `CC(=O)N1CCO[C@@H]2CN(Cc3ccccc3Cl)C[C@@H]2C1`, 38.5%. Turning to `NCCCC(=O)NCC1(O)CCN(c2ccnc3cccnc23)C1` (configuration not stated), the INHIBITION is recorded as 8.3035%. For `CCN(CCC(F)(F)F)C(=O)Nc1cccc(N2CCOCC2)c1`, the INHIBITION came to 3.47%. For `Cc1ccc(-c2nc(CN3CCOCC3)no2)cc1N1CCNC1=O`, the INHIBITION is on record as 30%. To `COCCCNC1CCCN(c2ccc(C)nn2)C1` (configuration not stated) belongs -28.7%; to `Cc1c(NC(=O)c2cnc[nH]2)cccc1C(=O)NC(C)(C)C`, 34.5%. For `Cc1nn(C)c2cn(CC(=O)N3CCc4ccccc4C3)nc12`, the INHIBITION was 8.49%.

Take `COc1ccccc1CCN(C)Cc1nc(N)nc(N(C)C)n1`: the INHIBITION amounted to 34.1%. Turning to `CCN(C(=O)CCn1cccn1)C1CC1`, the INHIBITION was found to be 36.2%.

Take `N#Cc1c(F)cccc1N1CCC(C(=O)Nc2nccs2)CC1`: the INHIBITION is reported as 17.5%. In the case of `O=C(CCC(F)(F)F)N1CCCC(c2ncc[nH]2)C1` (configuration not stated), the INHIBITION was -0.71%.

For the molecule `C=C1C(C)(C)[C@@H]2CC[C@]1(C(=O)N1CCC(n3cc(CO)nn3)CC1)C2`, the INHIBITION stood at 54.5%.

Consider `CC(C)c1noc(C(C)Nc2nccc(CCC(F)(F)F)n2)n1` (configuration not stated), for which the INHIBITION is listed as 29.6%. For `Cn1cc(NC(=O)N2CCC2c2ccccc2)ccc1=O` (configuration not stated), the INHIBITION worked out at 6.1%.

In the case of `O=C(Nc1ccccc1CCO)c1cccc(CN2CC[C@H](O)C2)c1`, the INHIBITION was determined as 23.9%.

Turning to `CN1CCN(c2ccc(F)cc2NC(=O)NCCn2ccnc2)CC1`, the INHIBITION is listed as 37.9%.

Turning to `Cc1ccc(-c2cc(C(F)(F)F)nc(N3CCOCC3)n2)s1`, the INHIBITION is recorded as 29.8%.

Consider `O=c1cc(C2CCNCC2)nc(Cc2cccc(Cl)c2)[nH]1`, for which the INHIBITION turned out to be 52.2%. As for `Cc1ccc(NC2CCN(C(=O)c3cc(C)no3)CC2)nn1`, the INHIBITION came out at -25.85%.

Turning to `Cc1ccc(C(C)C(=O)N2CCCN(Cc3cscn3)CC2)cc1` (configuration not stated), the INHIBITION is reported as 15.2%. As to `CC(C)N1CCC(C(=O)N2CCCN(c3ccccc3)CC2)CC1`, the INHIBITION is reported as 33.9%. With `CNC(=O)[C@@H]1C[C@H](n2cc(-c3ccc(CN4CC=CC4)cc3)nn2)CN1`, the INHIBITION stood at 41.2%. On to `O=c1[nH]ncn1-c1cccc(C(F)(F)F)c1`, for which the INHIBITION stood at 42.1%. Turning to `Nc1nc(CN2CCCC2Cn2cncn2)nc2ccccc12` (configuration not stated), the INHIBITION is on record as -26.22%. In the case of `Cc1ccnc(OC[C@]23COC[C@H]2CN(C(=O)c2ncccn2)C3)n1`, the INHIBITION is reported as 18.4%. As to `O=C(COc1ccc2c(c1)OCC2O)NCc1ccco1` (configuration not stated), the INHIBITION is given as 10.6%. Consider `CNC(=O)C1Cn2ccnc2C2(CCN(Cc3c(C)noc3C)CC2)O1` (configuration not stated), for which the INHIBITION turned out to be 3.11%. On to `O=C(Cc1ccon1)N1CCN(c2ccncc2Cl)CC1`, for which the INHIBITION is 20.9%. With `O=C(c1ccccc1)N1CCC[C@]2(C[C@@H](Oc3ncccc3F)CO2)C1` the figure was 5.96%; with `CCn1cc(CN2C[C@@H]3CCCN3C[C@H]2CCSC)cn1`, 35.2%.

`CC(=O)NCC(=O)NC1CCc2nccn2C1` (configuration not stated): the INHIBITION worked out at 40.6%. Regarding `OCC1(NCc2cccc(-n3cccn3)c2)CCOCC1`, the INHIBITION was found to be 43.4%. To `CCc1ncc(C(=O)NCCNc2ncnc3sccc23)s1` belongs 96%. On to `CN1CCN(c2ccc(Cl)cc2NC(=O)c2ccco2)CC1`, for which the INHIBITION turned out to be 35.1%.

Consider `COc1cc2c(cc1CN1CCn3c(CO)nnc3C1)CCC2`, for which the INHIBITION is listed as 3.91%. For `CC(c1cccnc1)N(C)Cc1cc2cc3c(cc2[nH]c1=O)OCO3` (configuration not stated), the INHIBITION is recorded as 27.6%. Take `CC(C(=O)Nc1ccon1)n1ccc(C(F)(F)F)n1` (configuration not stated): the INHIBITION came out at 15.1%.

Take `CCc1nc(C)c(C(=O)NCC2COc3cc(OC)ccc3C2)o1` (configuration not stated): the INHIBITION was 53.2%. Turning to `CC(C)(C)c1ncc(C(=O)NCCNC(=O)c2ccco2)s1`, the INHIBITION was -21.5%. Take `Cn1cc(CN2CC[C@H]3O[C@@H](C(=O)NC4CC4)CC[C@H]32)cn1`: the INHIBITION came out at 62.4%. Consider `O=C(c1ccccc1)N1CCO[C@@H]2CN(Cc3ccc[nH]3)C[C@@H]2C1`, for which the INHIBITION was 35.8%. Regarding `CC(C)NC(=O)N1CCC2(COCc3cnc(-c4cccnc4)nc32)C1` (configuration not stated), the INHIBITION stood at 38.1%.

For `CC(C)(C)CCNc1nccc(-c2c[nH][nH]c2=O)n1`, the INHIBITION was 57.5%. For the molecule `COc1ccc(OCC(=O)NS(=O)(=O)c2ccc(Cl)s2)cc1`, the INHIBITION was 17.7%. `Cc1cccc(N2CCOCC3(C2)CN(c2ccoc2)C(=O)CO3)n1` (configuration not stated): the INHIBITION was 32.5%. Turning to `CCn1nc2c(cc1=O)CN(Cc1nc(-c3ccco3)no1)CC2`, the INHIBITION worked out at 35.9%. With `N#Cc1cnc2ccccc2c1N1CCN(C(=O)C2CCC2)CC1` the figure was 90.6%.

Turning to `O=C(CCn1cc(Cl)cn1)N1C[C@H]2CC[C@@H](C1)N(Cc1ccccn1)C2`, the INHIBITION worked out at -29.1%. For `CN(C)S(=O)(=O)N1CCCCCC1c1cc(-c2ccc(F)cc2)no1` (configuration not stated), the INHIBITION is 38.4%.

Take `COc1ccc(C(C)NCc2c[nH]nc2C)cc1Br` (configuration not stated): the INHIBITION was determined as 43.9%. In the case of `O=C(c1cc2c(s1)CCC2)N1CCC(c2ccncc2)CC1`, the INHIBITION is given as 32.3%. For `Fc1ccc(-c2nc(CN3CCOC(Cn4cccn4)C3)co2)cc1` (configuration not stated), the INHIBITION was found to be 58%. `CC(C)Oc1ncccc1CNC(=O)N1CCC1c1ccccc1` (configuration not stated): the INHIBITION is listed as 52%. Turning to `Cc1cc(-c2cnc(NC3CC3)nc2-c2ccoc2)on1`, the INHIBITION was determined as 3.91%.

`CN1CCC(c2nnc3n2CCN(S(=O)(=O)c2ccccc2)C3)CC1`: the INHIBITION was 40.45%.

For `CC(O)CN1CCN(C(=O)c2cnc(OC(C)C)c(Cl)c2)CC1` (configuration not stated), the INHIBITION was determined as 40.5%. With `O=C(c1ccc2[nH]ccc2c1)N1CCCSCC1CN1CCCC1` (configuration not stated), the INHIBITION is reported as 59.8%. Take `CCn1cc(CN2CCC(c3[nH]ncc3S(C)(=O)=O)C2)cn1` (configuration not stated): the INHIBITION amounted to 41.2%. With `COCC(=O)N1CCCC1(C)c1nc(C)cc(O)n1` (configuration not stated) the figure was -33.4%; with `O=C(NCCOc1ncc(Cl)cc1Cl)c1ccoc1`, 24.6%; with `COCCNC(=O)CN(C)Cc1ccc(F)cc1Cl`, 52.2%. `Cc1cccnc1C(=O)N1C[C@@H]2CC[C@H](Oc3cccc(F)c3)[C@@H]2C1`: the INHIBITION came to 20.8%. `CCn1c(Cn2cncn2)nnc1C1CCN(CC2[C@H]3CNC[C@@H]23)CC1` (some centres not stated): the INHIBITION was 57.1%.

Consider `CCOCC(=O)N1CCc2c(ncnc2N2CCOCC2)C1`, for which the INHIBITION was -68.2%. Take `CCOC(C)c1nccn1Cc1c(C)noc1C` (configuration not stated): the INHIBITION is 3.19%.

For the origin of these results see ChEMBL document CHEMBL4513216, “Probing the Open Global Health Chemical Diversity Library for Multistage-Active Starting Points for Next-Generation Antimalarials” (ACS Infect Dis, 2020).
